The values that follow come from PubChem BioAssay (Tox21).

A short description of experiment [1]: Nuclear factor erythroid 2-related factor 2/antioxidant responsive element (Nrf2/ARE) small molecule agonists: qHTS cell viability counter screen in human keratinocytes (AID 1919968; active = well fitted curve in the direction sought with a large enough effect in the repeat runs; an effect the other way counts as inactive or inconclusive; note: nearly all actives have a fitted effect of over 55% in size). The method, boiled down: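 Measured as CellTiter-Fluor fluorescence, this readout tracks cytotoxicity in the same wells as the ARE-luciferase screen. HaCaT reporter cells (1,500/well) received compounds after a 5 h pre-incubation and were exposed for 23 h.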

The nature of experiment [2]: Nuclear factor erythroid 2-related factor 2/antioxidant responsive element (Nrf2/ARE) small molecule agonists: luciferase reporter gene qHTS assay in human keratinocytes (AID 1919969). Note: nearly all actives have a fitted effect of over 35% in size. Note: potency is the fitted concentration of half-maximal effect. For orientation: A reporter such as luciferase makes a cellular process visible.
Experiment [3] deals with Gonadotropin-releasing hormone receptor (Homo sapiens) (UniProt P30968). The experiment in a line: Human gonadotropin-releasing hormone receptor (GnRHR) small molecule agonists, calcium flux assay in GnRHR-HEK293 cells (AID 1920063). Note: nearly all actives have a fitted effect of over 35% in size. The method, boiled down: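 Fluorescence kinetics (480 nm excitation, 540 nm emission; 3 min, 1 s steps) report calcium mobilisation in human GnRHR-HEK293 cells in agonist mode. Dye incubation: 1 h, 37 C.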
A general note: Calcium flux is commonly read through the fluorescence of an indicator in the cells.

The target of experiment [4] is KiSS-1 receptor (Homo sapiens) (UniProt Q969F8). The experiment in a line: Human kisspeptin (KISS1R) small molecule agonists, calcium flux assay in KISS1R-HEK293 cells (AID 1920064; active = well fitted curve in the direction sought with a large enough effect in the repeat runs; an effect the other way counts as inactive or inconclusive). In outline: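 Measures KISS1R agonism through calcium-sensitive dye fluorescence in stably transfected HEK293 cells, read for 3 min after pin-tool compound delivery; 15-point titrations in triplicate.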

Experiment [5] in a line: G protein-coupled receptor (GPCR) small molecule agonists, calcium flux assay: HEK293 wild type cell line counter screen (AID 1920065). The method, boiled down:
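Readout: fluorescence at 480 nm excitation/540 nm emission, sampled at 1 s intervals for 3 min. Cells had been cultured 18 h, then dye-loaded 1 h at 37 C before compound or ATP addition.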

Experiment [6] in a line: p53 small molecule agonists, cell-based qHTS assay with human liver microsomes: qHTS cell viability counter screen (AID 1963579). Note: nearly all actives have a fitted effect of over 45% in size. In outline: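 HLM-supplemented (0.5 mg/mL final) and NADPH-supplemented (0.5 mg/mL final) p53RE-bla cultures, 4,000 cells per well, were dosed with compounds in DMSO for 16 h at 37 C; luminescent ATP detection (CellTiter-Glo, 30 min, room temperature) quantified surviving cells.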
On the technique in general: Quantitative high-throughput screening tests each substance at several concentrations.

The nature of experiment [7]: p53 small molecule agonists, cell-based qHTS assay with rat liver microsomes: qHTS cell viability counter screen (AID 1963580). Note: nearly all actives have a fitted effect of over 45% in size. In outline: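 Viability is assessed in parallel with the p53 reporter read: HCT-116 p53RE-bla cells receive compounds plus rat microsomes and NADPH (0.5 mg/mL final apiece), incubate 16 h at 37 C, and then CellTiter-Glo luminescence is recorded.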

Experiment [8] is described as follows: p53 small molecule agonists, cell-based qHTS assay: qHTS cell viability counter screen (AID 1963581). Note: nearly all actives have a fitted effect of over 45% in size. The method, boiled down: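 In the same plates used for the p53 bla reporter, HCT-116 cells given compounds for 16 h at 37 C received CellTiter-Glo; luminescence was recorded 30 min later at room temperature.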
For experiment [9], the target named is 5-hydroxytryptamine receptor 2A (Homo sapiens) (UniProt P28223). Description: 5-hydroxytryptamine receptor 2A (HTR2A) small molecule antagonists, cell-based qHTS assay (AID 1963586). Note: nearly all actives have a fitted effect of over 45% in size. The method, boiled down:
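Antagonist-mode intracellular calcium assay: DOI (4 nM) added after 5 min compound pre-incubation at room temperature to dye-loaded HTR2A-CHO cells. Fluorescence followed for 3 min, sampled every second.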

The target is the same in experiment [10]. The experiment in a line: 5-hydroxytryptamine receptor 2A (HTR2A) small molecule agonists, cell-based qHTS assay (AID 1963587). Note: nearly all actives have a fitted effect of over 30% in size. In outline:
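CHO cells stably expressing human HTR2A, plated 18 h, loaded with calcium dye 1 h at 37 C. Agonist mode: compounds added and intracellular calcium fluorescence recorded kinetically for 2 min at 1 sec intervals.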

Experiment [11] deals with Muscarinic acetylcholine receptor M1 (Homo sapiens) (UniProt P11229). Description: Cholinergic receptor muscarinic 1 (CHRM1) small molecule antagonists, cell-based qHTS assay (AID 1963588). Note: nearly all actives have a fitted effect of over 40% in size. The method, boiled down:
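CHRM1-CHO calcium-flux assay, antagonist mode. Cells were seeded 18 h, dye-loaded 1 h at 37 C and given compound for 5 min at RT, then acetylcholine was added at 50nM. FDSS fluorescence was read 3 min; 15 concentrations, three runs.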

The target is the same in experiment [12]. Description: Cholinergic receptor muscarinic 1 (CHRM1) small molecule agonists, cell-based qHTS assay (AID 1963589). Note: nearly all actives have a fitted effect of over 35% in size. In outline:
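Each compound was tested at 15 concentrations across three independent runs on dye-loaded CHO cells stably expressing human CHRM1, reading intracellular calcium fluorescence kinetically at 1 sec intervals.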

A short description of experiment [13]: cAMP Responsive Elements (CRE) small molecule agonists, cell-based qHTS assay (AID 1963590). In outline: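 Cell line: CRE-bla HEK 293T; medium DMEM/10% dialyzed FBS/0.1 mM NEAA/1 mM pyruvate/25 mM HEPES; 3 h compound exposure; beta-lactamase FRET readout after 2 h substrate loading at RT.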
The nature of experiment [14]: cAMP Responsive Elements (CRE) small molecule antagonists, cell-based qHTS assay (AID 1963591; active = well fitted inhibition curve with a large enough effect in the signal ratio in the repeat runs, not every such curve was filed as active; the % refers to the signal ratio). In outline: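 Inhibition of NKH477-driven (0.25 uM final) CRE-beta-lactamase signal in HEK293T cells, 3 h compound exposure at 37 °C, detected by FRET substrate fluorescence.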
Experiment [15] deals with Beta-2 adrenergic receptor (Homo sapiens) (UniProt P07550). Description: Adrenergic beta2 receptor (ADRB2) small molecule antagonists, cell-based qHTS assay (AID 1963592). Note: series mostly up to about 92 µM; nearly all actives have a fitted effect of over 50% in size. The method, boiled down:
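Cells (CHO, stable ADRB2 overexpression) incubated 18-20hr at 37C; compounds added from DMSO; agonist mix (1nM isoproterenol, 100uM IBMX, 25uM Ro-20-1724) added; 0.5hr RT; d2-cAMP and anti-cAMP-cryptate added; 1hr RT; 665/615 nm read.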

For experiment [16] the target is unchanged. The experiment in a line: Adrenergic beta2 receptor (ADRB2) small molecule agonists, cell-based qHTS assay (AID 1963593).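 Note: CHO cells stably overexpressing human ADRB2.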 In outline:
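CHO cells stably over-expressing ADRB2 were plated overnight at 37C, then dosed with compounds plus a stimulation mix containing 100uM IBMX and 25uM Ro-20-1724 for 0.5hr at room temperature. cAMP was measured by HTRF competition, 1hr.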

Experiment [17] deals with D(2) dopamine receptor (Homo sapiens) (UniProt P14416). The experiment in a line: Dopamine D2 receptor (DRD2) small molecule agonists, cell-based qHTS assay (AID 1963594). Note: nearly all actives have a fitted effect of over 35% in size. The method, boiled down: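 HEK293 cells stably expressing human DRD2, pre-treated with PDE inhibitor Ro20-1724 (0.1 mM final) and compound 10 min at room temperature, then stimulated with NKH477 (200nM […]) for 30 min. cAMP read by HTRF (665/620 nm).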

The target is the same in experiment [18]. The experiment in a line: Dopamine D2 receptor (DRD2) small molecule antagonists, cell-based qHTS assay (AID 1963595; active = well fitted inhibition curve with a large enough effect in the signal ratio in the repeat runs, with a control signal flat; the % refers to the signal ratio). The method, boiled down:
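HEK293 cells stably expressing DRD2 were preincubated with 0.1 mM Ro20-1724, then with compound for 10 min at room temperature. Cells were stimulated with 200 nM NKH477 plus 12 nM quinpirole for 30 min, and cAMP was read by HTRF.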

Unmarked numbers belong to inactive results. Results filed as inconclusive are left out. Calls of active or inactive are those of the source. Unless noted, calls come from the whole dose curve.
% is set by controls: 0 for no effect and ±100 for the full control effect.

Sequence of KiSS-1 receptor (Homo sapiens) (Q969F8 whole entry, looked up): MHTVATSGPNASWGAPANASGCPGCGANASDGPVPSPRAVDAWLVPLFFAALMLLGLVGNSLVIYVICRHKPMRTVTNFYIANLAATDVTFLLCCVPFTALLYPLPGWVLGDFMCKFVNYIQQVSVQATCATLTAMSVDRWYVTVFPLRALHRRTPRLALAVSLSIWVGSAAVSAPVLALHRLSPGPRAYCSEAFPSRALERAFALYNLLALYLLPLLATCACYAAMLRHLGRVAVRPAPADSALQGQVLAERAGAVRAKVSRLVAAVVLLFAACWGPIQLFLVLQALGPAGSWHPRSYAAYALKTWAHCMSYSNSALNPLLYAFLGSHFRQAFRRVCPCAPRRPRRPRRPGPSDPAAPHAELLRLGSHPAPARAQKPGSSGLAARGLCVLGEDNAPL
Sequence of Gonadotropin-releasing hormone receptor (Homo sapiens) (P30968 whole entry, looked up): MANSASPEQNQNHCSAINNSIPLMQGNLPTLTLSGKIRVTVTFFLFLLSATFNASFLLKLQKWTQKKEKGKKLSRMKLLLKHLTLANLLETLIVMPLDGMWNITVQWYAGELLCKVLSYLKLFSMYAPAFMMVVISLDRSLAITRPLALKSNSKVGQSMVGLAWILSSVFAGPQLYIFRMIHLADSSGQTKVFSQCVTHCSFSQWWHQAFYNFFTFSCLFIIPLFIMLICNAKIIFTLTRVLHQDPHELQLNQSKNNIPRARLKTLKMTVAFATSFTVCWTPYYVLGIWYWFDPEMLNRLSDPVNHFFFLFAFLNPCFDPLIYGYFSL
Sequence of Beta-2 adrenergic receptor (Homo sapiens) (P07550 whole entry, looked up): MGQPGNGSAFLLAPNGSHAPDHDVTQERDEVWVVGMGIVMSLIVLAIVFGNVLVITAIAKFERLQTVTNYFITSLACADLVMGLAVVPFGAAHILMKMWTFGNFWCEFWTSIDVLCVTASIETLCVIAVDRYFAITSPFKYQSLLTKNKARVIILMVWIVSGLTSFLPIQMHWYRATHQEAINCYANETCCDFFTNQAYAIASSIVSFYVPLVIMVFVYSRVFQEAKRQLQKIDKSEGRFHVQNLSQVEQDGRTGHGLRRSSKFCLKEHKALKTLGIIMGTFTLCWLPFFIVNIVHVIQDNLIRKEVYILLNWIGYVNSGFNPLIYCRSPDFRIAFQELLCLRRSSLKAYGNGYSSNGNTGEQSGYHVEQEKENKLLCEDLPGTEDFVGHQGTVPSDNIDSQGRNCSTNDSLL
Sequence of Muscarinic acetylcholine receptor M1 (Homo sapiens) (P11229 whole entry, looked up): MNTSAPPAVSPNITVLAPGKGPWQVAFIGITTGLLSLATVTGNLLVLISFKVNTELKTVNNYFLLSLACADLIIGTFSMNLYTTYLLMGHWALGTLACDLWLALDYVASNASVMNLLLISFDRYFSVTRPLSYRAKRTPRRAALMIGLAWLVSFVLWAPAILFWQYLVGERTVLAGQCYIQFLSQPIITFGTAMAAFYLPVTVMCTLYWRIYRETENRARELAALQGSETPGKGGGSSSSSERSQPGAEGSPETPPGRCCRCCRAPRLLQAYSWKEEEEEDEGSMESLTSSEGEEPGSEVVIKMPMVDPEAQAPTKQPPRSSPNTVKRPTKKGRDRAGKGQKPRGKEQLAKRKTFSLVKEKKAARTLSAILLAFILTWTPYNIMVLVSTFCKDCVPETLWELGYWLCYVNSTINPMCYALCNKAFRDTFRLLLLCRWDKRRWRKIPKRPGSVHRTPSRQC
Sequence of 5-hydroxytryptamine receptor 2A (Homo sapiens) (P28223 whole entry, looked up): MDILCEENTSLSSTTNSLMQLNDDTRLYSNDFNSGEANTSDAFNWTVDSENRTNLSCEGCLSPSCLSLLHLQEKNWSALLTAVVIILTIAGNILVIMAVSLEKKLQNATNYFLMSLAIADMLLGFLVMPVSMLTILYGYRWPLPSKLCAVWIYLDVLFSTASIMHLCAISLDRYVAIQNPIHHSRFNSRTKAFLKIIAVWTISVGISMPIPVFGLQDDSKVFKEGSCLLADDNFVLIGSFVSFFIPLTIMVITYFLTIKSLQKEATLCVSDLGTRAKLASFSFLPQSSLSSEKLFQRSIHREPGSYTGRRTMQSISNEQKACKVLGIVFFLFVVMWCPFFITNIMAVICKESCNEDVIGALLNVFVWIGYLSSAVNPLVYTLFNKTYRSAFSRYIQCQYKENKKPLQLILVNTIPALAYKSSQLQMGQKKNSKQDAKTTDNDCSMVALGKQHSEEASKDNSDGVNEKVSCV
Sequence of D(2) dopamine receptor (Homo sapiens) (P14416 whole entry, looked up): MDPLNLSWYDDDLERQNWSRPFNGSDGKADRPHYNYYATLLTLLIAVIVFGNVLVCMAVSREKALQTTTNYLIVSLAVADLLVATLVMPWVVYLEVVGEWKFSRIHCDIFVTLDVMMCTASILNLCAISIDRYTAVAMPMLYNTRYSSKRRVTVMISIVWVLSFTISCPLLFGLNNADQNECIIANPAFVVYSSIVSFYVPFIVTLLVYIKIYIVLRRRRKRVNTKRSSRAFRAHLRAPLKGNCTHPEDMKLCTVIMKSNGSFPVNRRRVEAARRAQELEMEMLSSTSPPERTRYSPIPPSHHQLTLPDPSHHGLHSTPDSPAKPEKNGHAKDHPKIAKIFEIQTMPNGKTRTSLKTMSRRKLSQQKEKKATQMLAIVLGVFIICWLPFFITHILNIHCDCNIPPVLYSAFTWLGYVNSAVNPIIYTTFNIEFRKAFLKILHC

Turning to `Cc1c(C)c2c(c(C)c1OC(=O)c1cccnc1)CC[C@@](C)(CCC[C@H](C)CCC[C@H](C)CCCC(C)C)O2`, the Potency result in experiment [1], in experiment [2], in [3], in experiment [4], in experiment [5] and in experiment [6] was “inactive” in each case. Moreover, the Potency result in [7], in [8], in experiment [9], in [10], in experiment [11] and in [12] was “inactive” in each case. Further, the Potency entry in [13], in experiment [14], in experiment [15], in experiment [16], in experiment [17] and in experiment [18] was “inactive” throughout.

As to `NC(=O)c1c(Cl)cccc1Cl`, the Potency entry in experiment [1], in experiment [2], in experiment [3], in experiment [4], in experiment [5] and in [6] was “inactive” in each case. Also, the Potency result in [7], in [8], in [9], in experiment [10], in experiment [11] and in experiment [12] was “inactive” in each case. The Potency result in experiment [13], in experiment [14], in experiment [15], in [16], in [17] and in [18] was “inactive” each time.

As to `C=CC(=O)N1CCOCC1`, the Potency result in experiment [1], in experiment [2], in [3], in experiment [4], in [5] and in experiment [6] was “inactive” each time. The Potency result in [7], in [8], in experiment [9], in [10], in experiment [11] and in experiment [12] was “inactive” in each case. The Potency result in experiment [13], in experiment [14], in [15], in experiment [16], in experiment [17] and in [18] was “inactive” each time.

Turning to `CCCCCCCCCCCCCCCCCBr`, the activity change, negative = cytotoxicity in experiment [1] is 2.19% [at 19 µM]; in [6] it was 5.38% [at 13.5 µM]; in experiment [7], 0.54% [at 13.5 µM]; in [8], 3.13% [at 13.5 µM]. For the same compound, the activity, positive = activation in [2] was -1.2% [at 19 µM]. Moreover, the activity change in [3] is 0.321% [at 11.8 µM, stronger effect = higher value]. The activation in [4] is 0.212% [at 15.8 µM]; in experiment [5], -0.0398% [at 11.8 µM]; in [10], 0.832% [at 15.9 µM]; in [12], -0.0212% [at 15.8 µM]; in [13], -0.0773% [at 19 µM]; in experiment [16] it was 8.09% [at 19 µM]. Moreover, the figures for the activity, negative = inhibition in [9] and in experiment [11] were 31.5% [at 12.7 µM] and 7.9% [at 12.6 µM], respectively. The values for the activity change, negative = inhibition in experiment [14], in [15] and in experiment [18] were -5.99% [at 18.9 µM], 0.719% [at 19 µM] and 0.232% [at 18.9 µM], respectively.

For `CC(C)c1ccc2cc(C(C)C)ccc2c1`, the Potency entry in [1], in experiment [3], in experiment [4], in experiment [5], in experiment [6] and in [7] was “inactive” throughout. For the same compound, the Potency entry in experiment [8], in experiment [9], in experiment [10], in [11], in [12] and in experiment [13] was “inactive” each time. Further, the Potency entry in experiment [14], in experiment [15], in experiment [16] and in [18] was “inactive” throughout. In addition, the Potency in experiment [2] is 48.6 µM (active).

For the compound `Cc1c(Cl)cccc1Cl`, the Potency result in experiment [1], in experiment [2], in experiment [3], in [4], in [5] and in experiment [6] was “inactive” in each case. Moreover, the Potency result in experiment [7], in [8], in experiment [9], in [10], in [11] and in [12] was “inactive” throughout. Also, the Potency entry in [13], in experiment [14], in experiment [15], in experiment [16], in [17] and in [18] was “inactive” each time.

As for `O=Cc1ccccc1S(=O)(=O)O`, the Potency entry in experiment [1], in [2], in experiment [3], in [4], in experiment [5] and in experiment [6] was “inactive” each time. Further, the Potency result in [7], in [8], in experiment [9], in experiment [10], in [11] and in experiment [12] was “inactive” throughout. Further, the Potency entry in experiment [13], in experiment [14], in experiment [15], in experiment [16], in [17] and in experiment [18] was “inactive” in each case.
